Among all 68,000 compounds or so, about 2,700 (4%) showed an effect of 50% or more. The list comes from a sample in which strong results are over-represented; it also holds similar structures and randomly drawn compounds.

This assay concerns Plasmodium berghei. The assay can be described thus: Screen against P. berghei liver stage (PbLuc), transformed with Luciferase, at 2uM. The class given is functional, HepG2. The note with it: tested at 2 uM.
As for `CN(C)C(=O)C1CN(Cc2ccccn2)CCN(S(C)(=O)=O)C1` (stereo unspecified), the INHIBITION is 25.72%.

Consider `CC(C(=O)Nc1cccc(F)c1)N(C)CCN1CCOCC1` (stereo unspecified), for which the INHIBITION is 57.23%. The value for `CC(Cn1cccn1)NCc1csc(Cc2ccccc2)n1` (stereo unspecified) was -44.51%; that for `CSC1=Nc2c(cnn2-c2cccc(Cl)c2)C2=NCCCN12` was 18.15%; that for `COc1ccc(CCNC(=O)N2CCCC(c3nncn3C)C2)cc1` (stereo unspecified) was 55.45%. The value for `CN(Cc1cccnc1)[C@@H]1CN(C(=O)c2ccno2)[C@@H]2CCCO[C@H]12` was -7.88%. As for `CCOCC(=O)N1C[C@@H]2CC[C@H]1CN(C(=O)c1ccncc1)C2`, the figure is -3.87%. In the case of `NS(=O)(=O)Cc1ccc(CNC(=O)NCC2CCOC2)cc1` (stereo unspecified), the INHIBITION was determined as -27.91%. Turning to `CN(C(=O)c1ccc[nH]1)C1CC(=O)N(Cc2ccccc2)C1=O` (stereo unspecified), the INHIBITION turned out to be 29.91%. The value for `Cc1cc(C)cc(OCC(=O)NC2CCN(S(C)(=O)=O)CC2)c1` was -50.23%. The value for `CC(C)CN1CCc2[nH]cnc2C12CCN(C(=O)c1cnn(C)c1)CC2` was 51.14%; that for `O=C(COc1ccc(F)cc1F)N1CCOCC(O)(CN2CCCC2)C1` (stereo unspecified) was 9.43%. The value for `Cc1occc1C(=O)N1CCC(C(O)c2ccc(F)cc2)CC1` (stereo unspecified) was 47.25%; that for `COc1cc2[nH]c(=O)c(CN3CCCC3C)cc2c(OC)c1OC` (stereo unspecified) was -5.51%; that for `CC(C)=CCN1CCN(C(=O)c2snnc2C)[C@H]2CS(=O)(=O)C[C@H]21` was 51.38%. For the molecule `CCOCCN1CCC(C(=O)c2cc(F)ccc2F)CC1`, the INHIBITION was 43%. As for `O=C(NC1CCN(c2ccccc2OC(F)F)C1)c1c[nH]nn1` (stereo unspecified), the figure is 31.3%; as for `COc1nccc(N2CC[C@H](N3CCOCC3)[C@H](CCCO)C2)c1C#N`, -47.16%.

As for `O=C(NCC1(c2ccc(F)cc2)CCCC1)N1CCOC(CO)C1` (stereo unspecified), the INHIBITION was determined as 12.41%.

In the case of `FC1(F)CCN(Cc2cccnc2)CC12CCN(c1ccccn1)C2` (stereo unspecified), the INHIBITION is given as 3.35%. Take `CCc1ncnc2c1CCN(S(=O)(=O)CC)CC2`: the INHIBITION came out at 1.81%. As for `CC[C@H](C)[C@H](NC(=O)Cc1csc(-c2cccc(Cl)c2)n1)C(=O)O`, the figure is 13.05%; as for `O=C1CC(NS(=O)(=O)N2CCOCC2)CN1CCc1ccccc1` (stereo unspecified), 43.44%; as for `O=C(CCOCC(F)(F)F)N1CCCC(n2ccnc2)C1` (stereo unspecified), 2.21%. As for `CN1C(=O)C(C)(C)COc2cc(NS(=O)(=O)Cc3ccccc3)ccc21`, the INHIBITION is recorded as -18.38%. As for `Cn1cnc2c1CCN(Cc1cccc(C(N)=O)c1)C2`, the figure is 74.87%; as for `COCC1CN(c2ccc3c(Cl)ccnc3c2F)CCO1` (stereo unspecified), -90.94%; as for `COc1cc(C)nc(N2CCN(C(=O)CCc3ccsc3)CC2)n1`, 1.77%. As for `COc1ccc(Cl)cc1C(=O)N1C[C@H](C(C)C)[C@@H](N)C1`, the figure is 5.88%; as for `COc1ccc(C)c2c1N(C(=O)c1cnc(C)s1)CCC2`, 18.01%. As for `COc1cc(OC)cc(C(=O)NCc2nn(C)c3c2COCC3)c1`, the figure is -63.73%. Turning to `CCN1CCN(CC(O)c2ccc(Br)cc2)CC1` (stereo unspecified), the INHIBITION is given as 63.46%. As to `CC(c1ccc(C(=O)NCCc2nc(N)cc(O)n2)o1)N1CCCCC1` (stereo unspecified), the INHIBITION was -24.78%. Turning to `Cc1cc(C)c(CNC(=O)N2CCN(c3ccccn3)CC2)c(=O)[nH]1`, the INHIBITION was 7.64%. The value for `CCc1cccc(NS(=O)(=O)c2cc(C)c(C(=O)O)s2)c1` was 58.69%; that for `CC1(C)CN(C(=O)c2ccc3nncn3c2)CCS1` was -17.04%; that for `Cc1cnn(CC2CCCN2C(=O)c2cccc(-n3ccc(C)n3)c2)c1` (stereo unspecified) was 23.42%. As for `Cn1cc(CN2CCCC23CCN(C(=O)c2cccn2C)CC3)cn1`, the INHIBITION was 1.42%. As for `CC(C)N1CCC(c2n[nH]cc2S(C)(=O)=O)CC1`, the figure is 53.59%. The value for `CC(CNC(=O)N1CCN(CC(F)F)CC1)Cc1cccs1` (stereo unspecified) was -47.2%; that for `Cc1cccc(N2CCC3(CCCN3Cc3cnn(C)c3C)CC2)n1` was 11.33%. The value for `N#CCC(=O)NCc1nnc2n1CCN(Cc1ccco1)C2` was -4.53%; that for `COc1cc(CN2CCC3(CC2)[C@H](O)C[C@@H]3OCCO)ccc1F` was -6.64%; that for `CCN(Cc1cccc2c1OCO2)C(=O)NCCOC` was 25.61%.

For `CC(C)c1nc(C2CCCN2Cc2ccncc2Cl)no1` (stereo unspecified), the INHIBITION is 60.09%. As for `COC(=O)COc1nc(CC(C)C)c2c(c1C#N)CCCC2`, the figure is 26.06%; as for `Cn1c(=O)ccn(CC(=O)Nc2cnccc2O)c1=O`, 16.37%. On to `CN(C)CC(=O)N1CCOCC(Cc2ccccn2)C1` (stereo unspecified), for which the INHIBITION turned out to be 54.44%. The value for `O=C(NCc1n[nH]c2c1CCCCC2)c1cnn2c1CCCC2` was -23.38%; that for `COc1ccc(Br)cc1Cn1nc(C(N)=O)ccc1=O` was -21.09%; that for `Cc1nn(C)c(Cl)c1C1CCCN1C(=O)c1cc[nH]n1` (stereo unspecified) was 47.57%.
